# CCT chaperon mod – modulators of cytosolic chaperonin (CCT/TRiC) activity. purified chaperonin ATPase assay, HTRF ADP detection, 30 min. activity change, % (no concentration beside the values), hits read low. hit rate 0.3% among 360,000. AID 651819; in the data active means activity change below about -30%; further: on the % scale 0 is the no-effect control and ±100 the full control effect
#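 TRiC at 40 or 20 nM final (batch-dependent) in 30 mM Tris pH 7.4, 100 mM KCl, 5 mM MgCl2, 1 mM DTT, with compound at single 76 uM and 10 uM ATP, 30 min at 37 deg C. ADP detected by HTRF Transcreener, 665/615 ratio.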
# aSyn yeast inh – inhibitors of alpha-synuclein toxicity in yeast; Yeast expressing alpha-synuclein, growth rescue, BacTiter-Glo, 24 h; Potency, µM (top dose mostly 46.1 µM), for inactives: at the highest dose growth rescue (activation), hits mostly activators; hit rate 0.14% among 370,000; AID 652106; further: potency means the concentration at half of the fitted maximal effect; % of control where 0% means no effect; nearly all actives have a fitted effect of over 65% in size
#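 Rescue of yeast growth: cells expressing toxic alpha-synuclein, induced in galactose at OD600 0.02, incubated with compound 24 h at 30 C. ATP luminescence quantified growth; inhibitors of toxicity appear as activators.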
# Abeta rescue – restores growth of yeast expressing A-beta42 peptide | AID 1347071 | hit rate 0.063% among 410,000 | yeast expressing A-beta42, growth rescue, OD600, 48 h; response scale: 0% DMSO, 100% iron-clioquinol control | Potency, µM (titrated, usually from 46.1 µM), hits mostly activators; further: potency means the concentration at half of the fitted maximal effect; nearly all actives have a fitted effect of over 55% in size
#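 Growth rescue measured by 600 nm absorbance after 48 h yeast culture at 30 C with compound. Values normalized between DMSO and an equimolar ferric chloride plus clioquinol control.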
# FUS suppressor – rescues growth of FUS-expressing yeast | S. cerevisiae FUS-expressing, growth rescue, OD600, 24 h | AID 1347120 | Potency, µM (titrated, usually from 76.6 µM), most hits filed as activators | hit rate 0.24% among 390,000;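 further: potency means the concentration at half of the fitted maximal effect; plate controls were DMSO vehicle for no effect and reference control for full effect; nearly all actives have a fitted effect of over 55% in size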
#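 Restored growth of FUS-toxic S. cerevisiae, read as 600 nm absorbance after 24 h at 30C in galactose medium (starting OD 0.005). Controls CP55940 and DMSO.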
# TDP-43 yeast inh – TDP-43 toxicity inhibition in yeast | TDP-43 expressing yeast growth rescue, BacTiter-Glo, 24 h | Potency, µM (series often up to 46.1 µM), inactives show top-dose growth rescue (activation), hits mostly activators | AID 652104 | hit rate 1.8% among 410,000; further: potency means the concentration at half of the fitted maximal effect; % of control where 0% means no effect; nearly all actives have a fitted effect of over 50% in size
#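 Luminescence from BacTiter-Glo reports growth of TDP-43-expressing yeast after 24 hr at 30 deg C with compound. Cells were raffinose-pregrown to mid-log, then seeded in galactose medium at OD600=0.02.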
# Mm-Cpn inhibitor – M. maripaludis TRiC chaperonin inhibition; purified Mm-Cpn ATPase, ADP Transcreener TR-FRET; Potency, µM (series often up to 76.9 µM), without a hit: top-dose activity, negative = inhibition, most hits filed as inhibitors; hit rate 0.031% among 330,000; AID 504842; further: potency means the concentration at half of the fitted maximal effect; on the % scale 0 is the no-effect control and ±100 the full control effect; nearly all actives have a fitted effect of over 80% in size
#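 Eu-cryptate anti-ADP/ADP-d2 competition gives a ratio inversely related to ADP. Enzyme at 25 nM was pre-exposed to compound for 10 min, then given 10 uM ATP for 30 min, 37°C throughout.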
# Numbers without * were called inactive; i = inactive; ? = inconclusive; · = no result given; [ ] = dose if it differs, or a comment. A selection: hits, their analogues and other compounds. The true share with any hit is near 2.3%. Unless noted, the call rests on the fitted dose curve; in most records, active means well fitted curve in the direction sought with a large enough effect; inconclusive means small, poorly fitted or top-dose-only effect, or another doubt; inactive means no such curve, though single readings can be large; an effect the other way counts as inactive or inconclusive.
SMILES,CCT chaperon mod,aSyn yeast inh,Abeta rescue,FUS suppressor,TDP-43 yeast inh,Mm-Cpn inhibitor
COc1ccc(-c2cn3c(C)c(C(=O)Nc4ccncc4)sc3n2)cc1,-3,-6%,i,i,?,45µM*
CCc1nc(SCC(=O)c2ccc3c(c2)OCCO3)c2ccccc2n1,-2,0%,i,i,18µM*,i
O=C(Cc1cccs1)NNC(=S)NC(=O)c1ccccc1,0,?,?,·,22µM*,-1%
O=[N+]([O-])c1ccc(NCCNS(=O)(=O)c2ccccc2)c(C(F)(F)F)c1,-1,0%,i,i,27%,0%
COc1ccc(OC)c(/C=C/C(=O)N2CCN(S(=O)(=O)c3ccc(C)cc3C)CC2)c1,-1,17%,i,·,-2%,-3%
COc1ccc2ccn(S(=O)(=O)c3ccccc3)c2c1,-1,0%,i,i,20µM*,-1%
O=c1c2oc3nc4c(cc3c2ncn1CCCc1ccccc1)CCCC4,-32*,0%,i,i,24%,1%
COc1cccc(Oc2cnc(N)nc2-c2ccc(OC)cc2O)c1,0,2%,i,i,10µM*,-4%
Cc1ccc(-c2cc(-c3ccccc3)c(C#N)c(N)n2)o1,-2,-65%,i,?,22µM*,1%
CC1CN(c2ccnc3cc(Cl)ccc23)CCN1C(=O)c1ccc(Cl)cc1 (configuration not stated),·,·,·,i,·,·
Cc1c(C(=O)NCc2ccco2)oc2ccc(Br)cc12,2,8%,i,i,12%,-2%
COCCCNCCOCCOc1ccc(C)cc1[N+](=O)[O-],-40*,1%,i,i,2%,0%
CCc1ccc2oc(-c3cc(N)ccc3Cl)nc2c1,-3,3%,i,i,18µM*,-1%
Cc1cc(C)c(Nc2nn3c(=O)c4cc5c(cc4nc3s2)OCO5)c(C)c1,·,·,i,i,8%,·
COc1ccccc1C(=O)N1CCN(c2cccc(C(F)(F)F)c2)CC1,-1,3%,i,i,14µM*,-1%
COc1ccc(C(=O)Oc2ccc(/C=N/O)cc2)cc1,-1,·,i,i,10µM*,2%
COc1cccc2sc(N3CCN(C(=O)CCS(=O)(=O)c4ccc(F)cc4)CC3)nc12,·,·,i,i,20%,·
c1ccc(CSc2nc3ncccn3n2)cc1,3,-9%[1.84 µM],i,i,16µM*,-5%
CCNc1ccc(/C=C2\C=Cc3ccccc32)cc1,·,10%,·,·,·,·
CCN(CC)c1ccc(/C=N/NC(=O)Cc2nnc(NC(=O)Nc3ccccc3)s2)cc1,-6,1%,i,18µM*,2%,1%
c1ccc(-c2ncnc3ccccc23)cc1,-1,-3%,i,·,13µM*,·
O=C(/C=C/c1ccccc1)NC(=S)NNC(=O)Cc1cccs1,-7,20µM*,?,i,11µM*,-2%
CCCC[n+]1c(/C=C/c2c(OC)cc(OC)cc2OC)ccc2ccccc21,·,-29%,·,·,·,·
C#CCOCCOCCOCCNc1nc(N2CCN(C(=O)CCCCCCCCCCNC(=O)[C@@H](CCSC)n3cc(CCO)nn3)CC2)nc(N2CCN(C(=O)CCCCCCCCCCNC(=O)[C@H]([C@@H](C)CC)n3cc(CCCCCN)nn3)CC2)n1,1,-64%,i,?,22%,-3%
COc1ccc(-c2nc(C)c(CCNS(=O)(=O)c3ccc(F)cc3)s2)cc1OC,·,7%,i,i,?,·

# Screening results deposited in PubChem by National Center for Advancing Translational Sciences (NCATS).
